Screens from PubChem.
hcDAF-12 act = H. contortus DAF-12 activation, primary screen; activation, % at 6.8 µM; AID 652067; HEK293 hcDAF-12 lit1-tk-luc reporter, luminescence; 0% DMSO, 100% Δ7-dafachronic acid; 1.4% of 370,000 active;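 active = activation above the mean of all tested compounds plus 3 SD, cut at about 5.5% in these data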
hgDAF12 agonist = activates the H. glycines DAF-12 receptor ligand-binding domain; HEK293 GAL4-hgDAF12 UAS-luciferase reporter, agonist luminescence; normalized to butyrate control; activation, % at 6.8 µM; 1.8% of 370,000 active; AID 687014;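 active = activation above a cutoff set at the mean of all screened compounds plus 3 SD, cut at about 10% in these data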
DAX1 inh-1 = NR0B1 (DAX1) inhibition. P51843. HEK293 Gal4-DAX1 luciferase reporter, luminescence. inhibition, % at 6.75 µM. 0.99% of 340,000 active. AID 504766;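 active = inhibition above the mean over all tested compounds plus 3 SD, cut at about 4.2% in these data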;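 also: inhibition shows as a rise in luminescence from relieved DAX1 repression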
AHR act = activators of human aryl hydrocarbon receptor. P35869. AHR-responsive luciferase reporter cells, luminescence. activation, % at 5 µM. 2.5% of 320,000 active; in the data active = activation above about 47%
DAX1 inh-2 = inhibitors of DAX1 repression of SF-1 activated StAR promoter; HEK293T StAR-luciferase reporter, SF-1/DAX-1 repression relief; 1.1% of 370,000 active; AID 652010; inhibition, % at 6.8 µM;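 active = inhibition above the mean over all tested compounds plus 3 SD, cut at about 3.6% in these data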;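 also: higher inhibition means more luminescence from relief of DAX-1 repression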
ssDAF-12 act = activators of S. stercoralis DAF-12 nuclear receptor | HEK293 ssDAF-12/GRIP1 lit1-tk-luc reporter, luminescence; % of 3 µM dafachronic acid response | activation, % at 6.8 µM | 1% of 370,000 active;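 active = activation above the mean over all tested compounds plus 3 SD, cut at about 0.9% in these data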
DAX1 conf = confirmation of human DAX1 (NR0B1) inhibitors. shares compounds with DAX1 inh-2. HEK293T StAR-promoter luciferase reporter, SF-1/DAX-1 repression. inhibition, % at 6.8 µM. 87% of 2,400 active;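 active = inhibition above the average of every tested compound plus 3 SD, cut at about 3.8% in these data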;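 also: active compounds raise luminescence by relieving repression of the StAR reporter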
Target sequence (P51843 whole entry, looked up): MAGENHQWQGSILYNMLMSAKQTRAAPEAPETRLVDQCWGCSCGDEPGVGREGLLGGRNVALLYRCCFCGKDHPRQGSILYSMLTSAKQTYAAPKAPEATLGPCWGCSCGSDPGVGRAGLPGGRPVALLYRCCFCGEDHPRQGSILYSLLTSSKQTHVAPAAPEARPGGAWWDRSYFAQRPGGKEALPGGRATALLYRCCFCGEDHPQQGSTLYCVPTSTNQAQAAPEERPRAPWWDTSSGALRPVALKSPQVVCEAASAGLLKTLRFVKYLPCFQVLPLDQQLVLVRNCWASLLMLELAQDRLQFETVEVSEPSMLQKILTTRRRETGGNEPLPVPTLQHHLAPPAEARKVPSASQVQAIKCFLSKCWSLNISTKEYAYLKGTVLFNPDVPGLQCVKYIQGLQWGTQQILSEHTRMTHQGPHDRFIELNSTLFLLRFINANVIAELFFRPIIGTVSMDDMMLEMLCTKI
SF1 mutant ctr = nonselective inhibitor or artifact in SF-1 mutant DAX1 counter-screen | shares compounds with DAX1 inh-2 | HEK293 StAR-luciferase, SF-1 AF2 mutant, luminescence | inhibition, % at 6.8 µM | 78% of 2,400 active | AID 652136;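 active = inhibition above the mean of all tested compounds plus 3 SD, cut at about 3% in these data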
LXRb hcDAF ctr = LXR-beta agonism as hcDAF-12 counter-screen | shares compounds with hcDAF-12 act | HEK293 Gal4-LXR tk-luc reporter, luminescence, 24 h; normalized: DMSO 0%, positive control 100% | activation, % at 6.8 µM | 3,400 tested, under 10 active | AID 743027;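 active = mean percent activation of the reporter above a cutoff set as the average over tested compounds plus their standard deviation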
hcDAF12 conf = hcDAF-12 agonism, confirmation assay; shares compounds with hcDAF-12 act; HEK293 hcDAF-12 lit1-tk-luc reporter, luminescence; % of Δ7-dafachronic acid response; activation, % at 6.8 µM; 61% of 3,400 active;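 active = mean activation across triplicate tests above the threshold derived from the earlier primary screen, cut at about 5.5% in these data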
Each line names hits and unclear results; the compound was inactive in the other large screens (follow-up assays come after a bar, where shown). Sampled rows, rich in hits. Any-hit rate of the full collection: about 5.7%.

O=C(/C=C/Nc1ccccc1F)c1cccs1	hcDAF-12 act 26, hgDAF12 agonist 29, AHR act 57, DAX1 inh-2 5.7, ssDAF-12 act 3.9 | DAX1 conf 15 | SF1 mutant ctr 7.8 | LXRb hcDAF ctr inactive | hcDAF12 conf 22
Cc1c(C(=O)Nc2nc3ccccc3[nH]2)oc2ccccc12	hcDAF-12 act 24, hgDAF12 agonist 21, AHR act 68, DAX1 inh-2 5.7, ssDAF-12 act 3.8 | DAX1 conf 14 | SF1 mutant ctr 7.4 | LXRb hcDAF ctr inactive | hcDAF12 conf 13
Cc1ccc(CSc2nc3ccncc3[nH]2)cc1	hcDAF-12 act 11, hgDAF12 agonist 18, DAX1 inh-2 13, ssDAF-12 act 1.4 | DAX1 conf 16 | SF1 mutant ctr 9.6 | LXRb hcDAF ctr inactive | hcDAF12 conf 10
CCOc1ccccc1NC(=O)CN1C(=O)COc2ccc(C)cc21	none
O=C(Cn1c(O)c(/C=C2\C=Nc3ccccc32)sc1=O)N1CCOCC1	none
CC(=O)Nc1ccc(/C=N/Nc2nc3ccccc3s2)cc1	hcDAF-12 act 18, hgDAF12 agonist 24, DAX1 inh-1 4.8, DAX1 inh-2 5.6, ssDAF-12 act 3.3 (no result: AHR act) | DAX1 conf 15 | SF1 mutant ctr 9.9 | LXRb hcDAF ctr inactive | hcDAF12 conf 22
Cc1cc(C(=O)COC(=O)C2=COCCO2)c(C)n1-c1cccc(F)c1	hcDAF-12 act 7.2, hgDAF12 agonist 11, DAX1 inh-2 9.3, ssDAF-12 act 1.0 | DAX1 conf 13 | SF1 mutant ctr 4.0 | LXRb hcDAF ctr inactive | hcDAF12 conf inactive
NC(=O)c1ccccc1OCC(=O)Nc1ccc(Cl)c(Cl)c1	hcDAF-12 act 11, hgDAF12 agonist 18, DAX1 inh-1 5.8, DAX1 inh-2 6.9, ssDAF-12 act 2.2 | DAX1 conf 21 | SF1 mutant ctr 8.9 | LXRb hcDAF ctr inactive | hcDAF12 conf 11
O=C1c2ccccc2C(=O)C1c1ccc2ccccc2n1	hcDAF-12 act 24, hgDAF12 agonist 20, DAX1 inh-1 4.2, AHR act 60, DAX1 inh-2 5.8, ssDAF-12 act 4.4 | DAX1 conf inactive | SF1 mutant ctr inactive | LXRb hcDAF ctr inactive | hcDAF12 conf 21
c1ccc2c(c1)COc1c3cc4c(cc3nn1-2)OCO4	hcDAF-12 act 11, hgDAF12 agonist 29, DAX1 inh-2 8.7, ssDAF-12 act 1.2 (no result: AHR act) | DAX1 conf 18 | SF1 mutant ctr 9.1 | LXRb hcDAF ctr inactive | hcDAF12 conf 13
COn1c(C)c(C(C)=O)c2c3no[n+]([O-])c3ccc21	none
Cc1ccc(N/C=C/C(=O)c2cccs2)cc1	hcDAF-12 act 10, hgDAF12 agonist 22, DAX1 inh-2 8.3, ssDAF-12 act 1.4 | DAX1 conf 6.3 | SF1 mutant ctr inactive | LXRb hcDAF ctr inactive | hcDAF12 conf 14
Clc1ccc(C=Cc2ccccn2)c(Cl)c1	hcDAF-12 act 8.2, hgDAF12 agonist 13, DAX1 inh-2 7.9, ssDAF-12 act 1.2 (no result: AHR act) | DAX1 conf 12 | SF1 mutant ctr 6.8 | LXRb hcDAF ctr inactive | hcDAF12 conf 15
CC(C)(C)c1ccc(C(=O)NC(=O)COC(=O)CCS(=O)(=O)c2ccccc2)cc1	none
Cc1ccsc1/C=N/Nc1nc2ccccc2s1	hcDAF-12 act 21, hgDAF12 agonist 20, AHR act 71, DAX1 inh-2 7.1, ssDAF-12 act 5.5 | DAX1 conf 16 | SF1 mutant ctr 13 | LXRb hcDAF ctr inactive | hcDAF12 conf 23
CC1CCc2nc(NC(=O)CN3CCOCC3)sc2C1 (configuration not stated)	none
CCn1cc(S(=O)(=O)Nc2ccc(Cl)cc2F)cn1	none
COCCCn1c(SC(C)C(=O)Nc2c(C)n(C)n(-c3ccccc3)c2=O)n[nH]c1=O (configuration not stated)	none (no result: AHR act)
COCc1cc(CN(C)C(=O)C2CCC(=O)N(Cc3cccc(OC)c3)C2)[nH]n1 (configuration not stated)	none
COc1ccc(/C(N)=N/OC(=O)c2cccs2)cc1	hcDAF-12 act 10, hgDAF12 agonist 12, DAX1 inh-2 5.2, ssDAF-12 act 4.4 | DAX1 conf 14 | SF1 mutant ctr 9.6 | LXRb hcDAF ctr inactive | hcDAF12 conf inactive
CCCn1c(C)cc(C(=O)COC(=O)c2nccnc2N)c1C	hcDAF-12 act 7.4, hgDAF12 agonist 13, DAX1 inh-2 5.7, ssDAF-12 act 1.3 | DAX1 conf 15 | SF1 mutant ctr 5.6 | LXRb hcDAF ctr inactive | hcDAF12 conf 5.9
Cc1cc(Nc2cccc(Br)c2)cc(=O)n1-c1cccc(Br)c1	none (no result: DAX1 inh-1, AHR act)
COc1ccc(/C=N/Nc2nc3ccccc3s2)cc1O	hcDAF-12 act 18, hgDAF12 agonist 20, DAX1 inh-2 8.6, ssDAF-12 act 3.2 (no result: AHR act) | DAX1 conf 21 | SF1 mutant ctr 8.1 | LXRb hcDAF ctr inactive | hcDAF12 conf 19
COc1ccc(-c2cc(C(=O)N3CCN(c4ccccc4O)CC3)c3ccccc3n2)cc1OC	none
CCOC(=O)C(C)(C)Oc1ccc(Cl)cc1	none
OCC(CCc1c[nH]c2ccccc12)c1c[nH]c2ccccc12 (configuration not stated)	none (no result: DAX1 inh-1, AHR act)
Cn1c(/C=C/c2ccccc2)nc2ccccc21	hcDAF-12 act 9.0, hgDAF12 agonist 11, DAX1 inh-2 4.6 | DAX1 conf 6.6 | SF1 mutant ctr inactive | LXRb hcDAF ctr inactive | hcDAF12 conf 14
O=C(COC(=O)c1cccc(S(=O)(=O)N2CCc3ccccc32)c1)Nc1ncc(C(F)(F)F)cc1Cl	none
O=C(Nc1nc2ccccc2[nH]1)c1ccc(Br)o1	hcDAF-12 act 11, hgDAF12 agonist 17, DAX1 inh-2 6.0, ssDAF-12 act 1.4 | DAX1 conf 7.9 | SF1 mutant ctr 5.2 | LXRb hcDAF ctr inactive | hcDAF12 conf 7.4
COc1ccc(NC(=O)c2oc3ccccc3c2C)cn1	hcDAF-12 act 11, AHR act 51, DAX1 inh-2 6.4, ssDAF-12 act 1.1 | DAX1 conf 6.1 | SF1 mutant ctr 6.2 | LXRb hcDAF ctr inactive | hcDAF12 conf 9.8
COC(=O)N[C@H]1CC=C[C@@H]1Cc1cccc(Oc2ccccc2)c1	none (no result: DAX1 inh-1, AHR act)
